Whole data set: some 33,000 sequences, median “e-score” near -0.053, cut for the highest 2% near 0.38. The sample holds the highest values, similar sequences and a random draw of the others, so the mix is not that of the screen.

This assay deals with T1, SIX1 homeodomain (reference allele) (human, UniProt Q15475 108-198).
T1 sequence: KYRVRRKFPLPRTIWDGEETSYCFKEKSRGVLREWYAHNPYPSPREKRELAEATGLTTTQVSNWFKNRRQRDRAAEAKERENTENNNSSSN
Kind of assay: universal protein binding microarray; Universal all-10-mer PBM (8x60K, AMADID 030236), 300 nM GST-tagged protein, Alexa Fluor 488 anti-GST; buffer, salt, pH and temperature not stated (as in Berger); high values mean tight binding. The note with it: protein: ivt; tags: N-terminal GST; dsDNA, one strand shown. An outline of the steps: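 GST-tagged homeodomains were made by in vitro transcription/translation and quantified by anti-GST western blot against a recombinant GST standard curve. They were applied in duplicate at 300 nM final concentration to universal 'all 10-mer' protein binding microarrays (8×60K format). Binding was quantified as 8-mer E-scores with the Universal PBM Analysis Suite.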
For the sequence CAGGATGA, the binding signal was determined as 0.183 ± 0.0851 E-score.

AGTAGTAT: the binding signal turned out to be 0.349 ± 0.0523 E-score.

For the sequence GGTGTAAA, the binding signal came out at 0.198 ± 0.028 E-score.

For ACTATACC, the binding signal was found to be 0.294 ± 0.0358 E-score.

As for CATGACAC, the binding signal was determined as 0.35 ± 0.0169 E-score.

On to GATCAGGA, for which the binding signal turned out to be 0.339 ± 0.0411 E-score.

For ACGGGATC, the binding signal worked out at 0.342 ± 0.0556 E-score.

With ACCCGGCT, the binding signal came out at 0.22 ± 0.0443 E-score.

With ATCTGGGC, the binding signal was found to be 0.24 ± 0.0045 E-score.

Consider AGTATCAG, for which the binding signal amounted to 0.46 ± 0.0186 E-score.

Regarding ATCCCCGC, the binding signal came out at 0.326 ± 0.0778 E-score.

As to AATATGGT, the binding signal came to 0.177 ± 0.105 E-score.

As for GATAGCAA, the binding signal was found to be 0.202 ± 0.0434 E-score.

Consider CGGATCAC, for which the binding signal was 0.463 ± 0.00697 E-score.

Consider ATATACTA, for which the binding signal was 0.256 ± 0.0638 E-score.

Turning to ATCATTTA, the binding signal was determined as 0.193 ± 0.0974 E-score.

Take CCGAATCC: the binding signal amounted to 0.163 ± 0.0406 E-score.

Regarding AGCCGGCT, the binding signal worked out at 0.1726 ± 0.000438 E-score.

On to CAGGATAG, for which the binding signal worked out at 0.315 ± 0.00491 E-score.

On to CATGATCA, for which the binding signal turned out to be 0.177 ± 0.0294 E-score.

In the case of ATGGATAG, the binding signal came to 0.247 ± 0.00822 E-score.

As to TATAAATA, the binding signal turned out to be 0.16 ± 0.095 E-score.

For TATACATA, the binding signal worked out at 0.246 ± 0.0104 E-score.

In the case of CAGATTAC, the binding signal worked out at 0.187 ± 0.0577 E-score.

For the sequence CATCTATA, the binding signal amounted to 0.251 ± 0.034 E-score.

AAGAGGAT: the binding signal was 0.212 ± 0.00759 E-score.

ATTATGTG: the binding signal was 0.171 ± 0.0412 E-score.

Regarding CGATCCCC, the binding signal stood at 0.437 ± 0.041 E-score.

As for GAATGATC, the binding signal amounted to 0.306 ± 0.0507 E-score.

Regarding GGATCACC, the binding signal amounted to 0.438 ± 0.0243 E-score.

For the sequence GCGGATAA, the binding signal stood at 0.317 ± 0.0316 E-score.

Turning to CACGGATA, the binding signal came out at 0.397 ± 0.0101 E-score.

In the case of AATGAGAT, the binding signal came to 0.278 ± 0.0395 E-score.

Regarding ACCGATGA, the binding signal was 0.17 ± 0.0208 E-score.

As to CGCAGATC, the binding signal worked out at 0.214 ± 0.00241 E-score.

In the case of GAGTATAC, the binding signal turned out to be 0.262 ± 0.0252 E-score.

On to AAATGATC, for which the binding signal came to 0.321 ± 0.107 E-score.

On to GAGATAGA, for which the binding signal turned out to be 0.183 ± 0.00408 E-score.

On to CCACACCG, for which the binding signal was 0.151 ± 0.104 E-score.

Consider ATACCCCC, for which the binding signal was 0.454 ± 0.015 E-score.

For the sequence GATTACAC, the binding signal was found to be 0.164 ± 0.0334 E-score.

With ATCAGGAT, the binding signal is 0.394 ± 0.00836 E-score.

In the case of AACGATAT, the binding signal came out at 0.408 ± 0.0444 E-score.

For the sequence GCTGAGAC, the binding signal amounted to 0.214 ± 0.0303 E-score.

As for AAGGATAA, the binding signal was determined as 0.167 ± 0.034 E-score.

As to CGTATTTA, the binding signal worked out at 0.169 ± 0.0073 E-score.

AGGATTAA: the binding signal came out at 0.243 ± 0.0865 E-score.

Turning to GTGCGATA, the binding signal came out at 0.36 ± 0.0111 E-score.

Turning to GCTTGATA, the binding signal is 0.351 ± 0.0581 E-score.

As for AGACGATC, the binding signal was determined as 0.285 ± 0.0103 E-score.

Turning to AGATCAGC, the binding signal was 0.273 ± 0.00331 E-score.

On to ACTATCCG, for which the binding signal stood at 0.35 ± 0.00425 E-score.

For the sequence GGTATACA, the binding signal was determined as 0.3843 ± 0.00371 E-score.

In the case of CCGGTGTA, the binding signal was 0.332 ± 0.0356 E-score.

Turning to CATTGATA, the binding signal was 0.391 ± 0.0167 E-score.

As to AGGATCCA, the binding signal was determined as 0.346 ± 0.0238 E-score.

Take ATCCCCCA: the binding signal came to 0.392 ± 0.0226 E-score.

Turning to CATATCAG, the binding signal was found to be 0.436 ± 0.0183 E-score.

Regarding GTATAGAC, the binding signal worked out at 0.276 ± 0.00412 E-score.

Regarding CTGGATAC, the binding signal stood at 0.387 ± 0.0256 E-score.

In the case of GATAATGC, the binding signal was determined as 0.16 ± 0.00226 E-score.

Regarding TACTCGGA, the binding signal is 0.162 ± 0.0415 E-score.

For the sequence AAAATCCG, the binding signal worked out at 0.175 ± 0.0497 E-score.

Regarding CGGGCTCA, the binding signal was determined as 0.2 ± 0.0586 E-score.

Turning to CGATACAA, the binding signal came out at 0.288 ± 0.0425 E-score.

With CCCCGCGA, the binding signal stood at 0.229 ± 0.018 E-score.

Regarding CTATCCCC, the binding signal worked out at 0.321 ± 0.0256 E-score.

Turning to AACCATAT, the binding signal was found to be 0.303 ± 0.013 E-score.

For CAGATACC, the binding signal was 0.433 ± 0.00544 E-score.

For the sequence CCGATCCA, the binding signal was determined as 0.29 ± 0.0686 E-score.

For the sequence ACTATATC, the binding signal is 0.367 ± 0.0339 E-score.

As to GATTATAA, the binding signal was 0.165 ± 0.0198 E-score.

As for AATCCGCA, the binding signal stood at 0.204 ± 0.0414 E-score.

Take ATACCGTA: the binding signal worked out at 0.391 ± 0.00392 E-score.

Take GTATTACA: the binding signal is 0.227 ± 0.0055 E-score.

Take AGCTGATC: the binding signal is 0.3159 ± 0.00281 E-score.

Consider ATACGTGC, for which the binding signal amounted to 0.358 ± 0.0375 E-score.

In the case of CGTGATCA, the binding signal was determined as 0.181 ± 0.00373 E-score.

Consider CAGCGATC, for which the binding signal is 0.265 ± 0.0201 E-score.

Consider AGGTGTCG, for which the binding signal worked out at 0.399 ± 0.0161 E-score.

Take CCGGATCA: the binding signal is 0.454 ± 0.013 E-score.

Turning to ACACGGCT, the binding signal was 0.2 ± 0.00761 E-score.

For GAGATAGC, the binding signal was 0.161 ± 0.0517 E-score.

For ACACCCAG, the binding signal came out at 0.278 ± 0.0263 E-score.

Consider ACACCCGC, for which the binding signal worked out at 0.27 ± 0.0197 E-score.

In the case of GTATATAA, the binding signal came out at 0.245 ± 0.0101 E-score.

Take ATATGGTC: the binding signal amounted to 0.277 ± 0.0141 E-score.

As for CGTATACG, the binding signal is 0.317 ± 0.065 E-score.

Regarding CGGATCCA, the binding signal is 0.406 ± 0.0429 E-score.

The record behind these values is article PMC10668032, “Altered binding affinity of SIX1-Q177R correlates with enhanced WNT5A and WNT pathway effector expression in Wilms tumor”.
